Source: PubChem BioAssay (NCATS)
“And” between values parts separate entries of the source, which are not always exact repeats. Identical values can stand only once. Records with an inconclusive call do not appear. Where a call stands in place of a potency, no number is given. Some structures have more than one record in an assay (separate samples or runs), and their calls can disagree. The source made the active and inactive calls. The call rests on the fitted dose curve; in most records, active means well fitted curve in the direction sought with a large enough effect; inconclusive means small, poorly fitted or top-dose-only effect, or another doubt; inactive means no such curve, though single readings can be large; an effect the other way counts as inactive or inconclusive.

Tests used:
UISO = assay: qHTS assay to identify novel small-molecules to repurpose for Merkel cell carcinoma treatment (AID 1296009); conditions: MCC and control cell lines, CellTiter-Glo viability, 72 h; series mostly up to 46 µM; further: nearly all actives have a fitted effect of over 60% in size; further: potency means the concentration at half of the fitted maximal effect
Method in brief: (§1)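 qHTS format: cells treated with library compounds in DMSO across 8 (NPC) or 11 (MIPE) concentrations. Readout after 72 hr at 37 degree celsius was CellTiter-Glo luminescence.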

WaGa = assay: as above; conditions: MCC and control cell lines, CellTiter-Glo viability, 72 h; series mostly up to 46 µM
Method in brief: as §1

C33A = assay: Primary qHTS to identify gynecologic anti-cancer compounds using libraries of approved drugs and bioactive compounds (AID 1345084); conditions: Gynecologic cancer cell panel viability, ATPlite luminescence, 48 h; series mostly up to 57.5 µM; further: nearly all actives have a fitted effect of over 55% in size
Method in brief: (§2)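 Cell viability after 48 h drug treatment, ATPlite luminescence readout; five doses.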

CASKI = assay: as above; conditions: Gynecologic cancer cell panel viability, ATPlite luminescence, 48 h; series mostly up to 57.5 µM
Method in brief: as §2

Es-2 = assay: as above; conditions: Gynecologic cancer cell panel viability, ATPlite luminescence, 48 h; series mostly up to 57.5 µM
Method in brief: as §2

HeLa = assay: as above; conditions: Gynecologic cancer cell panel viability, ATPlite luminescence, 48 h; series mostly up to 57.5 µM
Method in brief: as §2

Hek293T = assay: as above; conditions: Gynecologic cancer cell panel viability, ATPlite luminescence, 48 h, control line for the selectivity index; series mostly up to 57.5 µM
Method in brief: as §2

JEG-3 = assay: as above; conditions: Gynecologic cancer cell panel viability, ATPlite luminescence, 48 h; series mostly up to 57.5 µM
Method in brief: as §2

OV90 = assay: as above; conditions: Gynecologic cancer cell panel viability, ATPlite luminescence, 48 h; series mostly up to 57.5 µM
Method in brief: as §2

PA-1 = assay: as above; conditions: Gynecologic cancer cell panel viability, ATPlite luminescence, 48 h; series mostly up to 57.5 µM
Method in brief: as §2

SKOV3 = assay: as above; conditions: Gynecologic cancer cell panel viability, ATPlite luminescence, 48 h; series mostly up to 57.5 µM
Method in brief: as §2

Tov-21-G = assay: as above; conditions: Gynecologic cancer cell panel viability, ATPlite luminescence, 48 h; series mostly up to 57.5 µM
Method in brief: as §2

Tov112D = assay: as above; conditions: Gynecologic cancer cell panel viability, ATPlite luminescence, 48 h; series mostly up to 57.5 µM
Method in brief: as §2

[1] = Drug repurposing screens with cells derived from glioblastoma tumor samples (AID 1345199); conditions: GBM patient neurospheres viability, ATP luminescence, 48 h; further: nearly all actives have a fitted effect of over 40% in size; further: potency means the concentration at half of the fitted maximal effect
Method in brief: (§3)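 Four patient lines of CD133+ GBM neurospheres were screened at several concentrations; hits were retested in those lines plus three slower-growing GBM lines, using 48-hour treatment and ATP-based viability.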

CAOV3 = assay: Primary qHTS to identify gynecologic anti-cancer compounds using libraries of approved drugs and bioactive compounds (AID 1345084); conditions: Gynecologic cancer cell panel viability, ATPlite luminescence, 48 h; series mostly up to 57.5 µM; further: nearly all actives have a fitted effect of over 55% in size
Method in brief: as §2

astro = assay: Drug repurposing screens with cells derived from glioblastoma tumor samples (AID 1345199); conditions: viability, ATP luminescence, 48 h; series mostly up to 45.9 µM; further: nearly all actives have a fitted effect of over 40% in size; further: potency means the concentration at half of the fitted maximal effect
Method in brief: as §3

NIH3T3 = assay: qHTS assay to identify novel small-molecules to repurpose for Merkel cell carcinoma treatment (AID 1296009); conditions: MCC and control cell lines, CellTiter-Glo viability, 72 h; series mostly up to 44.8 µM; further: nearly all actives have a fitted effect of over 60% in size; further: potency means the concentration at half of the fitted maximal effect
Method in brief: as §1

[2] = at 20 µM (top of the series), tumour line C
[3] = at 21.2 µM (top of the series), tumour line B
[4] = at 21.2 µM (top of the series), tumour line D
[5] = at 46.1 µM (top of the series), tumour line C
[6] = at 45.9 µM (top of the series), tumour line B

NCCCCCC(=O)O
Potency (UISO): inactive
Potency (WaGa): inactive
Potency (C33A): inactive
Potency (CASKI): inactive
Potency (Es-2): inactive
Potency (HeLa): inactive
Potency (Hek293T): inactive
Potency (JEG-3): inactive
Potency (OV90): inactive
Potency (PA-1): inactive
Potency (SKOV3): inactive
Potency (Tov-21-G): inactive
Potency (Tov112D): inactive
activity, negative = cell killing [1, 2]: 16.3% (inactive)
activity, negative = cell killing [1, 3]: -4.6% (inactive)
activity, negative = cell killing [1, 4]: -5.09% (inactive)
activity, negative = cell killing ([1]; at 21.3 µM (top of the series), tumour line A): -27.1% (inactive)

CN(C)CCC=C1c2ccccc2C=Cc2ccccc21
Potency (UISO): inactive
Potency (WaGa): inactive
Potency (C33A): inactive
Potency (CAOV3): inactive
Potency (CASKI): inactive
Potency (HeLa): inactive
Potency (Hek293T): inactive
Potency (JEG-3): inactive
Potency (PA-1): inactive
Potency (Tov-21-G): inactive
activity, negative = cell killing [1, 5]: 15.9% (inactive)
Potency ([1]; tumour line A): 14.1 µM (active)

Clc1ccc(C(c2ccccc2Cl)C(Cl)Cl)cc1 (centres undefined)
Potency (UISO): inactive
Potency (WaGa): inactive
Potency (C33A): inactive
Potency (CAOV3): inactive
Potency (CASKI): inactive
Potency (Es-2): inactive
Potency (HeLa): inactive
Potency (Hek293T): inactive
Potency (JEG-3): inactive
Potency (OV90): inactive
Potency (PA-1): inactive
Potency (SKOV3): inactive
Potency (Tov-21-G): inactive
Potency (Tov112D): inactive
activity, negative = cell killing [1, 5]: 32.2% (inactive)
Potency ([1]; tumour line A): 22.4 µM (active)

C[C@@H]1CC(=O)NN=C1c1ccc(NN=C(C#N)C#N)cc1
Potency (UISO): 21.1 µM (active)
Potency (WaGa): 23.7 µM (active) and inactive
Potency (C33A): inactive
Potency (CAOV3): inactive
Potency (CASKI): inactive
Potency (Es-2): inactive
Potency (HeLa): inactive
Potency (Hek293T): inactive
Potency (JEG-3): inactive
Potency (OV90): inactive
Potency (PA-1): inactive
Potency (SKOV3): inactive
Potency (Tov-21-G): inactive
Potency (Tov112D): inactive
activity, negative = cell killing [1, 6]: -23.8% (inactive)
activity, negative = cell killing [1, 5]: -26.3% (inactive)
Potency (astro): inactive

CN1C(C(=O)Nc2ccccn2)=C(O)c2ccccc2S1(=O)=O
Potency (UISO): inactive
Potency (WaGa): inactive and 16.6 µM (active)
Potency (C33A): inactive
Potency (CAOV3): inactive
Potency (CASKI): inactive
Potency (Es-2): inactive
Potency (HeLa): inactive
Potency (Hek293T): inactive
Potency (JEG-3): inactive
Potency (OV90): inactive
Potency (PA-1): inactive
Potency (Tov-21-G): inactive
Potency (Tov112D): inactive
activity, negative = cell killing [1, 2]: -3.14% (inactive)
activity, negative = cell killing [1, 3]: -6.49% (inactive)
activity, negative = cell killing [1, 4]: 0.702% (inactive)
Potency (astro): inactive

C[C@H]1c2cccc(O)c2C(O)=C2C(=O)[C@]3(O)C(O)=C(C(N)=O)C(=O)[C@@H](N(C)C)[C@@H]3[C@@H](O)[C@@H]21
outcome (NIH3T3): inactive
Potency (WaGa): inactive
Potency (C33A): inactive
Potency (Es-2): inactive
Potency (HeLa): inactive
Potency (Hek293T): inactive
Potency (JEG-3): inactive
Potency (OV90): inactive
Potency (PA-1): inactive
Potency (SKOV3): inactive
Potency (Tov-21-G): inactive
Potency (Tov112D): inactive
activity, negative = cell killing [1, 6]: -22.1% (inactive)
activity, negative = cell killing ([1]; at 45.9 µM (top of the series), tumour line D): -13% (inactive)

Nc1nc2c(ncn2COC(CO)CO)c(=O)[nH]1
Potency (UISO): inactive and 18.7 µM (active)
Potency (WaGa): inactive
Potency (C33A): inactive
Potency (CASKI): inactive
Potency (Es-2): inactive
Potency (HeLa): inactive
Potency (Hek293T): inactive
Potency (JEG-3): inactive
Potency (OV90): inactive
Potency (PA-1): inactive
Potency (SKOV3): inactive
Potency (Tov-21-G): inactive
Potency (Tov112D): inactive
activity, negative = cell killing [1, 2]: -13.4% (inactive)
activity, negative = cell killing [1, 3]: -13.7% (inactive)
activity, negative = cell killing [1, 4]: -24.4% (inactive)
